FUS suppressor – suppressors of FUS proteinopathy in yeast; S. cerevisiae FUS-expressing, growth rescue, OD600, 24 h; Potency, µM (highest dose often 76.6 µM), hits mostly activators; 390,000 compounds, 0.24% hits;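 note: plate controls were DMSO vehicle for no effect and reference control for full effect; nearly all actives have a fitted effect of over 55% in size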
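Galactose (2%) drives FUS expression in yeast precultured in raffinose; seeding density OD 0.005. Test compounds incubated 24hr at 30C and 99% humidity before absorbance at 600 nm was measured.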
aSyn yeast inh – inhibitors of alpha-synuclein toxicity in yeast; Yeast expressing alpha-synuclein, growth rescue, BacTiter-Glo, 24 h; Potency, µM (doses to about 46.1 µM), inactives show at the top dose growth rescue (activation), hits mostly activators; 370,000 compounds, 0.14% hits; AID 652106; note: % of control where 0% means no effect; nearly all actives have a fitted effect of over 65% in size
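Galactose-induced alpha-syn yeast (OD600=0.02, raffinose-pregrown) + pinned cpd, 24 hr, 30 deg C; growth by BacTiter-Glo luminescence. Growth restoration scores as activation.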
TDP-43 yeast inh – TDP-43 toxicity inhibition in yeast. Potency, µM (titrated, usually from 46.1 µM), without a hit: at the highest dose growth rescue (activation), usual class: activators. 410,000 compounds, 1.8% hits. TDP-43 expressing yeast growth rescue, BacTiter-Glo, 24 h. AID 652104; note: % of control where 0% means no effect; nearly all actives have a fitted effect of over 50% in size
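Readout is BacTiter-Glo luminescence of cell growth, so inhibitors register as activators. TDP-43-expressing yeast at OD600=0.02 in galactose medium, after raffinose pregrowth to mid-log, were incubated with compound for 24 hr at 30 deg C.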
Abeta rescue – restores growth of yeast expressing A-beta42 peptide; yeast expressing A-beta42, growth rescue, OD600, 48 h; response scale: 0% DMSO, 100% iron-clioquinol control; Potency, µM (top dose mostly 46.1 µM), most hits filed as activators; 410,000 compounds, 0.063% hits; note: nearly all actives have a fitted effect of over 55% in size
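Growth rescue measured by 600 nm absorbance after 48 h yeast culture at 30 C with compound. Values normalized between DMSO and an equimolar ferric chloride plus clioquinol control.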
* = called active by the depositor; i = inactive; ? = inconclusive; . = no result shown; [ ] = remark or other dose. In the library only some 2.1% were active in any assay of this set; here they are far more common. Calls come from the whole dose curve; as a rule, active = well fitted curve in the direction sought with a large enough effect; inconclusive = small, poorly fitted or top-dose-only effect, or another doubt; inactive = no such curve, though single readings can be large; an effect the other way counts as inactive or inconclusive. Potency is the fitted concentration of half-maximal effect.

SMILES	FUS suppressor	aSyn yeast inh	TDP-43 yeast inh	Abeta rescue
Cc1cc(C(=O)NCc2ccc3c(c2)OCO3)ccc1[N+](=O)[O-]	i	-9.7%	17.8µM*	?
C=CCN(C(=O)[C@@H](C)[C@@H](O)c1ccc2ccccc2c1)c1ccccc1	i	.	.	.
Cc1ccc(Cl)cc1-n1ncc2c(NCCCc3ccccc3)ncnc21	i	.	?	i
CCc1cc2c(N3CCN(c4ccccc4)CC3)ncnc2s1	i	12.2%	12.6µM*	i
CC(C)Cc1ccc(C(=O)NCc2ccc3c(c2)OCO3)o1	i	-2.9%	14.1µM*	i
CN1CCN(c2nc3c(=O)[nH]c(N)nc3n2C2OC(CO)C(O)C2O)CC1 (stereo not given)	.	-1.2%	.	.
O=C1OC(c2cccc3c(F)cccc23)c2ccccc21 (stereo not given)	i	7.7%	20µM*	i
O=C(O)/C=C/C(=O)Nc1ccc(Oc2ccccc2)cc1	i	-2.5%	?	i
Cc1cccc(N2CCN(c3nc4ccc(C)cc4n4cnnc34)CC2C)c1 (stereo not given)	i	.	35.5µM*	i
COc1ccc(NC(=O)c2ccco2)cc1NC(=O)c1ccc(C)c(C)c1	i	.	15.8µM*	i
Cc1ccccc1C(=O)NC1CCCCN(Cc2cccc(Cl)c2)C1=O (stereo not given)	i	.	.	.
COc1ccc(C(O)c2nc(-c3ccc4ccccc4c3)cs2)cc1 (stereo not given)	i	3.55µM*	3.0%	i
COC(=O)c1scc(-c2ccc(C)cc2)c1S(=O)(=O)N1CCN(c2ccc(F)cc2)CC1	i	.	?	i
O=[N+]([O-])c1cc(/C=N/N2CCOCC2)cs1	i	3.3%	?	i
CSc1ccc(C=Nn2c(-c3cc(C)[nH]n3)n[nH]c2=S)cc1	i	.	.	.
COc1ccc2[nH]cc(C(C)c3ccccc3O)c2c1 (stereo not given)	i	.	.	.
CC1(C(=O)NCc2cccc(C(F)(F)F)c2)CCN1Cc1ccc(-c2ccccc2)o1 (stereo not given)	i	20µM*	-25.6%	i
Fc1ccc(N2CCN(c3ncnc4c3nc3n4CCCCC3)CC2)cc1	i	.	12.8%	i
CCc1ccc(C(=O)c2cn(CC(=O)Nc3cc(OC)ccc3OC)c3nc(C)ccc3c2=O)cc1	35.5µM*	.	-26.3%	i
CN(C)c1cccc(NC(=O)C2Cc3c(-c4ccccc4Oc4ccccc4)ccnc3O2)c1 (stereo not given)	25.1µM*	-1.3%	22.4%	i
O=C(CCc1c[nH]c2ccccc12)OCc1ccc(Br)cc1	i	3.3%	12.6µM*	i
CC1CCCC(C)N1C(=O)CSc1nc2ccccc2s1 (stereo not given)	i	.	7.94µM*	i
N/C(=N\OC(=O)c1ccccc1Cl)c1cccc([N+](=O)[O-])c1	i	-32.3%	11.2µM*	i
CC(C)CC(N)c1csc(NC(=O)NCCc2ccccc2)n1 (stereo not given)	i	1.8%	12.4%	i
Cc1ccc(NC(=S)c2ccccc2)cc1	i	-2.1%	11.2µM*	i
SMILES	FUS suppressor	aSyn yeast inh	TDP-43 yeast inh	Abeta rescue
COCCCN1C(=O)c2[nH]nc(-c3cc(C)cc(C)c3O)c2C1c1ccc(O)c(OC)c1 (stereo not given)	39.8µM*	1.3%	7.7%	i
Cc1ccc(S(=O)(=O)N2CCN(C(=O)COC(=O)CCOc3cc(C)ccc3C)CC2)c(C)c1	.	10.4%	1.5%	?
Clc1ccc2c(c1)c1ccccc1n2CN1CCOCC1	i	-4.5%	?	i
CCN1CCN(c2cc(C)c3cc(NC(=O)/C=C/c4ccc(OCCC(C)C)cc4)ccc3n2)CC1	i	.	?	i
CCOC(=O)C1CCCN(S(=O)(=O)c2cc(-c3cc(C)no3)ccc2C)C1 (stereo not given)	?	.	35.5µM*	i
N#Cc1cn(Cc2cccc(Cl)c2)c2ccccc12	.	4.9%	15.8µM*	i
COc1ccc(CN(CCN2CCOCC2)C(=O)c2cc(F)ccc2F)cc1OC	i	.	.	.
O=C(Nc1cccc(C(F)(F)F)c1)C1Cc2c(-c3ccc(Cl)cc3)ccnc2O1 (stereo not given)	i	?	20µM*	i
COC(=O)[C@@]12CCCCC3=C1N(CCC3)C(=O)[C@H]2CC(=O)N1CCSCC1	i	.	.	.
CC(C)c1nc2sc3c(=S)nc[nH]c3c2c2c1CCC2	i	2.6%	15.8µM*	i
C/C(C=NNC(=O)CSc1nc2ccccc2n1C)=C\c1ccccc1	i	.	.	.
COCCOC(=O)N(C)C[C@@H]1OCCCC[C@H](C)Oc2ccc(NC(=O)Nc3ccccc3)cc2C(=O)N([C@@H](C)CO)C[C@H]1C	i	.	.	.
O=[N+]([O-])c1ccc(NCCOc2ccccc2Cl)nc1	i	2.0%	22.5%	i
CC(C)CCNc1nc(Nc2ccccc2)c2cnn(C)c2n1	?	.	17.8µM*	i
COc1ccccc1NC(=O)c1ccc(-c2nn(C)c(=O)c3ccccc23)cc1	i	15.7%	15.7%	i
CC(C)c1cc(C(=O)N(C2CCCCC2)C2CCCCC2)no1	i	.	.	.
COc1cc(S(=O)(=O)NCc2ccccc2)ccc1Br	.	2.9%	12.6µM*	i
CC1CC(C)CN(C(=O)c2cc3cc(Br)cc(Br)c3o2)C1 (stereo not given)	i	-7.5%	31.6µM*	i
N#CCC(=O)N/N=C/c1ccc(Sc2nc3ccccc3s2)o1	3.55µM*	0.2%	?	i
CC1CCN(c2oc(-c3ccco3)nc2S(=O)(=O)c2ccccc2)CC1	i	-5.0%	15.8µM*	i
C=CCC[C@H](Cc1ccc(F)cc1)C(=O)OC[C@@H](NC(=O)[C@@H](CC=C)CC(=O)N[C@@H](CO)Cc1ccccc1)C(C)(C)C	12.6µM*	-1.4%	-30.3%	i
Cc1cc2nccc(-c3ccncc3)n2n1	i	0.0%	5.6%	i
Cc1ccccc1Cn1nnc(-c2ccc3c(c2)OCO3)n1	i	6.8%	-6.0%	i
O=C(N1CCCC1)n1ncc(-c2ccc(-c3ccccc3)cc2)n1	i	.	.	.
